Compound activity: PubChem BioAssay, National Center for Advancing Translational Sciences (NCATS)
Compounds with a hit are over-represented: about 12% of the library has one in this group of screens.
JMJD2A Tudor inh – qHTS Assay for Inhibitors of JMJD2A-Tudor Domain | Lysine-specific demethylase 4A (Homo sapiens), O75164 | AlphaScreen JMJD2A-Tudor / H3K4me3 peptide binding | Potency, µM (top dose mostly 114 µM), without a hit: top-dose activity change, negative = inhibition, most hits filed as inhibitors | 390,000 tested, 4.4% active | AID 504339, 2011; note: potency is the fitted concentration of half-maximal effect; % is set by controls: 0 for no effect and ±100 for the full control effect; nearly all actives have a fitted effect of over 50% in size
Target sequence (O75164 whole entry, looked up, the tested form may be a part): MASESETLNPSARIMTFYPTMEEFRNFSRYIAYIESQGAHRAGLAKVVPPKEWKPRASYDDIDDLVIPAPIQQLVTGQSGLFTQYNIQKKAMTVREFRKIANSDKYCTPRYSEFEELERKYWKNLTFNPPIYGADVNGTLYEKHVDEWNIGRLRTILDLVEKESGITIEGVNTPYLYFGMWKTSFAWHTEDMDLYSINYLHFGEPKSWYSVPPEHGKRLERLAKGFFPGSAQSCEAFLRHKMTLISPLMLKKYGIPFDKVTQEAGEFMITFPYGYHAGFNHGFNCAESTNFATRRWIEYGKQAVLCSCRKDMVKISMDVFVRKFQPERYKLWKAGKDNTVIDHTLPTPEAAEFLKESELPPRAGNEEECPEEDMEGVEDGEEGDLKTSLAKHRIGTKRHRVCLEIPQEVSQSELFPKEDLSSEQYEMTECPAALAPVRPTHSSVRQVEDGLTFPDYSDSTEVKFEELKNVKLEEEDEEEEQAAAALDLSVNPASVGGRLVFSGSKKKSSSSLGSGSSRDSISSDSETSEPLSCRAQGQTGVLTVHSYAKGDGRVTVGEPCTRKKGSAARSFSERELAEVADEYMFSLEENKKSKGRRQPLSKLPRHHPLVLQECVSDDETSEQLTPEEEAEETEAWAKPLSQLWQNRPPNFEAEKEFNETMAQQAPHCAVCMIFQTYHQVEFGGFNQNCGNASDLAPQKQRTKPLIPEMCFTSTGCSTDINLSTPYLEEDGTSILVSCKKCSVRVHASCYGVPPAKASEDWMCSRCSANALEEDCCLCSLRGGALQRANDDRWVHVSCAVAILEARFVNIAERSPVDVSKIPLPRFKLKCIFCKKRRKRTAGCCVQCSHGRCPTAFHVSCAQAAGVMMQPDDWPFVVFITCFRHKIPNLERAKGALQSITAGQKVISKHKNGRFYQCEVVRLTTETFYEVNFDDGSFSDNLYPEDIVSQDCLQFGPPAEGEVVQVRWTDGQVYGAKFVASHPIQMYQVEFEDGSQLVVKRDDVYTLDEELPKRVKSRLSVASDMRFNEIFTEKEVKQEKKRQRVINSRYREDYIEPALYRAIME
PI5P4Ka inh – qHTS for Inhibitors of phosphatidylinositol 5-phosphate 4-kinase (PI5P4K) | Phosphatidylinositol 5-phosphate 4-kinase type-2 alpha (Homo sapiens), P48426 | PI5P4Kalpha enzyme, ADP-Glo luminescence, 60 min; hits give low values | max response, % | 330,000 tested, 1.2% active; active = max response of -50% or lower; inconclusive = between -30% and -50%; inactive = -30% or higher; note: value at the top dose of about 77 µM; % is set by controls: 0 for no effect and ±100 for the full control effect
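Quantitative HTS of the MLSMR library against PI5P4Kalpha with substrate. ATP added last at 5 microM final; room temperature, 60 minutes. Remaining ATP depleted, ADP converted and read as luminescence.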
G9a block – qHTS Assay for Inhibitors of Histone Lysine Methyltransferase G9a; Potency, µM (series often up to 102 µM), for the others: top-dose activity, negative = inhibition, usual class: inhibitors; G9a H3K9 monomethylation, AlphaScreen, 2 h; 350,000 tested, 8.8% active; note: potency is the fitted concentration of half-maximal effect; % is set by controls: 0 for no effect and ±100 for the full control effect; nearly all actives have a fitted effect of over 75% in size
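Enzyme 20 nM + cpd, 15 min RT; add b-H3K9 pep 500 nM / SAM 20 uM; 2 h RT; anti-H3K9me1 Ab 0.5 ug/mL + SA donor / anti-rabbit acceptor beads 20 ug/mL each, 10 min; AlphaScreen read.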
BAZ2B inh – qHTS Assay for Inhibitors of BAZ2B; Bromodomain adjacent to zinc finger domain protein 2B (Homo sapiens), Q9UIF8; AlphaScreen BAZ2B-H3K14Ac peptide displacement; Potency, µM (titrated, usually from 114 µM), for inactives: at the top dose activity change, negative = inhibition, hits mostly inhibitors; 360,000 tested, 4.4% active; AID 504333, 2011; note: potency is the fitted concentration of half-maximal effect; % is set by controls: 0 for no effect and ±100 for the full control effect; nearly all actives have a fitted effect of over 60% in size
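Protein-peptide AlphaScreen: BAZ2B 50 nM, b-H3K14Ac 50 nM, 1x PBS pH 7.4 + 0.01% Tween-20. Preincubation 30 min RT; cpd 30 min RT (top 110 uM); beads 20 min RT, light-protected.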
HP1b chromo inh – HTS for Inhibitors of HP1-beta Chromodomain Interactions with Methylated Histone Tails | Chromobox protein homolog 1 (Homo sapiens), P83916 | AlphaScreen HP1-beta / biotin-H3K9me3 peptide binding | Potency, µM (series often up to 114 µM), for inactives: at the highest dose activity change, negative = inhibition, usual class: inhibitors | 390,000 tested, 0.56% active; note: potency is the fitted concentration of half-maximal effect; nearly all actives have a fitted effect of over 70% in size
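AlphaScreen: HP1-beta (50 nM) preformed 30 min with biotin-H3(1-18)K9me3 peptide (50 nM) in PBS pH 7.4, 0.01% Tween-20. Compound added for 30 min at RT, then streptavidin donor/nickel chelate acceptor beads (10 ug/mL) for 30 min.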
PLK1 PBD block – qHTS for Inhibitors of PLK1-PDB (polo-like kinase 1 - polo-box domain): Primary Screen | Plk1 PBD binding of FITC phosphopeptide, fluorescence polarization | 360,000 tested, 2.8% active | Serine/threonine-protein kinase PLK1 (Homo sapiens), P53350 | Potency, µM, inactives show max response, negative = inhibition, hits mostly inhibitors; note: potency is the fitted concentration of half-maximal effect; series mostly up to about 57 µM; % is set by controls: 0 for no effect and ±100 for the full control effect; nearly all actives have a fitted effect of over 65% in size
* marks the source's active call; other numbers are inactive results; ? = inconclusive; nt = not tested or not shown; ! = repeats disagree; [ ] = dose if it differs, or a comment. Unless noted, calls come from the whole dose curve; as a rule, active = well fitted curve in the direction sought with a large enough effect; inconclusive = small, poorly fitted or top-dose-only effect, or another doubt; inactive = no such curve, though single readings can be large; an effect the other way counts as inactive or inconclusive.

SMILES	JMJD2A Tudor inh	PI5P4Ka inh	G9a block	BAZ2B inh	HP1b chromo inh	PLK1 PBD block
CCOC(=O)N1CCN(C(=O)CN(C)S(=O)(=O)c2ccc(OC)c(OC)c2)CC1	-19.9%[11.4 µM]	?	-27.1%	3.9%	4.7%	11.9µM*
Cc1ccccn1	nt	nt	-2.6%[12.7 µM]	nt	nt	nt
Cc1ccccc1CN1C(=O)c2ccccc2S(=O)c2ccc(C(=O)NCc3ccc(Cl)cc3)cc21 (centres undefined)	-12.5%	nt	-8.1%[59 µM]	-0.2%	25.8%	nt
Cc1ccc2nc(-c3cccc(S(=O)(=O)N4CCCC4)c3)cn2c1	-3.8%	6.9	10.0%	-18.0%[57.1 µM]	13.0%	-3.4%
CCOC(=O)C1=C(CS(=O)(=O)c2ccc(F)cc2)NC(=O)NC1c1cc(OC)c(O)c(OC)c1 (centres undefined)	-4.1%	-1.1	7.4%	0.6%	25.6%	1.8%
CC(C)N(Cc1ccccc1)S(=O)(=O)c1ccc(N2CCCCS2(=O)=O)cc1	2.0%	nt	-1.0%[12.7 µM]	-9.1%	40.6%	nt
Cc1cc2cc(C(=O)N3CCc4c([nH]c5ccccc45)C3c3ccccn3)ccc2o1 (centres undefined)	35.5µM*	16.1	?	39.8µM*	-18.3%	3.2%
O=C(CCCN1C(=O)/C(=C\c2cccs2)SC1=S)NNC(=O)c1ccncc1	50.1µM*	-6.4	-5.0%	?	22.9%	-13.3%
CN(/N=C\c1ccc(O)c(O)c1)c1nc(-c2ccccc2)cc(-c2ccccc2)n1	?	?	39.8µM*	39.8µM*	?	-0.5%
Cc1ccc(Sc2ncccc2C(=O)NCC(c2ccc(F)cc2)N2CCOCC2)cc1C (centres undefined)	?	-6.6	0.891µM*	-9.0%	37.7%	1.1%
O=C(c1cc(-c2ccc(Br)cc2)nc2ccccc12)N1CCN(c2ccccc2O)CC1	?	7.6	50.1µM*	-12.2%	-17.7%	-7.0%
COc1ccccc1N1CCN(C(=O)CCCNC(=O)Cn2cnc3sc(C)c(C)c3c2=O)CC1	-9.4%	-9.1	-2.1%[59 µM]	3.8%	18.3%	-8.5%
Cc1ccc(NC(=O)CSCC(=O)NNC(=O)c2ccoc2C)cc1	-2.1%	-8.9	7.0%	0.7%	24.2%	-4.5%
CCOc1ccc2[nH]c(=O)c(CN(Cc3nnnn3Cc3ccco3)C3CCCCC3)cc2c1	-27.0%	1.2	?	44.7µM*	2.0%	-14.7%
C/C(=N\Nc1nc2ccccc2[nH]1)c1ccc(Cl)s1	?	-4.7	20µM*	?	-10.5%	-7.7%
COC(=O)c1ccc(/C=C2\SC(=S)N(CCCC(=O)NCCCN3CCOCC3)C2=O)cc1	-33.5%	7.5	?	?	70.8µM*	-5.5%
O=C(N=C1SC2CS(=O)(=O)CC2N1CCc1ccccc1)C1CC1 (centres undefined)	-6.2%	1.0	-8.1%	-2.1%	29.7%	-5.7%
Cc1cccc(-n2c(SCc3cc(=O)n4ccsc4n3)nc3ccccc32)c1	?	-19.6	5.01µM*	-30.2%	8.4%	-18.8%
COCCCN=C1NN=C(c2cc(C)n(-c3ccccc3)c2C)CS1	-35.7%	5.0	70.8µM*	?	-7.4%	-13.0%
c1ccc2c(c1)ccn1c(Cc3ccsc3)c(C3CCCCC3)nc21	nt	-5.9	nt	nt	nt	-8.2%
Cc1sc2nc(CSC(C)C(=O)Nc3ccc(C#N)cc3)[nH]c(=O)c2c1C (centres undefined)	-11.0%	?	15.9%[0.501 µM]	3.3%	13.1%	?
O=Cc1nc(-c2ccc(Cl)cc2)n2ccccc12	?	-2.7	4.2%	4.4%	45.6%	-4.7%
Cc1nn(S(=O)(=O)c2ccc(Br)cc2)c(C)c1S(=O)(=O)N1CCOCC1	-10.3%	-8.8	39.8µM*	?	37.8%	-10.0%
C=CCc1cc(Cl)ccc1OCCNCCOC	1µM*	14.3	?	50.1µM*	?	-11.0%
Cc1ccc(Cl)cc1-c1cc(C(=O)N2CCN(c3ccncc3)CC2)[nH]n1	nt	6.1	nt	nt	nt	-9.0%
CCc1ccc(-c2nc(CN3CCC(C(=O)NCCN(CC)c4ccccc4)CC3)c(C)o2)cc1	50.1µM*	0.7	?	?	?	7.4%
